Our source for the activation and inhibition values is PubChem BioAssay.

As usually defined, the inhibition is the change of the read-out against control, counted positive when it falls.

Assay [1] concerns HIV-1 integrase (multimerization). As to the kind of experiment: stimulation of HIV-1 integrase oligomerization – biochemical, TR-FRET, counter-screen for LEDGF/p75 integration inhibitor project (AID 1053131). The conditions noted are these: TR-FRET HIV-1 integrase multimerization, at 7.7 µM, hits give high values. A general note: In TR-FRET formats the signal depends on donor and acceptor labels being close together.

Assay [2] is described as follows: compounds disturbing TR-FRET signal readout – biochemical, HIV-1 IN multimerization, artefact control for LEDGF/p75-dependent integration inhibitor project, confirmation (AID 1053135;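 active = inhibition above the mean over all tested compounds plus 3 SD, which no compound reached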;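 note: 0% = integrase with antibodies and DMSO and 100% = antibodies without integrase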). Particulars: TR-FRET optical interference counterscreen, at 7.7 µM, hits give high values.
Assay [3] deals with HIV-1 integrase / human LEDGF/p75 complex. The assay is described as follows: blockers of LEDGF/p75-dependent integrase activity – biochemical, TR-FRET, confirmation (AID 1053136; in the data active = inhibition above about 14%). The conditions noted are these: TR-FRET LEDGF/p75-dependent HIV-1 integration, at 3.7 µM, hits give high values.

The structures appear in SMILES notation. The list shows a part of the results. A number with no mark means an inactive call. Active and inactive are the calls of the source. Cut-off read from the data, not from the text of the source, unless noted: active = activation above about 8.9%; inactive = the rest.

With `CN(C)c1ccc(C(CC(=O)O)C(=O)O)cc1` (stereo unspecified), the activation in assay [1] was 3.35%. Moreover, the inhibition in assay [2] is -16.9%; in assay [3] it was 0.73%.

Turning to `CC(=O)OCC1(O)CC23CCC4c5ccoc5CCC4(C)C2CCC1C3` (stereo unspecified), the activation in assay [1] was 0.06%. For the same molecule, the inhibition was -0.26% in assay [2] and 9.45% in assay [3].

For `C=CCn1c2ccccc2c2nnc(SCc3[nH]c(=O)[nH]c3C(=O)CCCCC(=O)OCC)nc21`, in assay [1], the activation is -0.48%. For the same molecule, the inhibition in assay [2] was 2.45%; in assay [3], 24% (active).

`O=C(NC1CCCCC1)N1CCc2[nH]c3ccccc3c2C1`: the activation in assay [1] is 1.36%. Besides, the figures for the inhibition in assay [2] and in assay [3] were -6.83% and 2.35%, respectively.

`NC(=O)c1ccccc1NC(=O)c1ccccc1F`: the activation in assay [1] is 1.09%. Further, the inhibition in assay [2] is -4.33%; in assay [3], -4.54%.

For the molecule `CCn1nc(C)c(CN2CCN(Cc3ccc(OC)c(C)c3C)C(CCO)C2)c1C` (stereo unspecified), in assay [1], the activation is -0.07%. Further, the inhibition is 0.39% in assay [2] and -3.09% in assay [3].

In the case of `Cc1cc(SCC(=O)NCCN2C(=O)CSC2=O)nc2ccccc12`, the activation in assay [1] was 0.99%. The figures for the inhibition in assay [2] and in assay [3] were -4.97% and 1.78%, respectively.

As for `COc1ccc(Cn2cc(CN3CCS(=O)(=O)N(Cc4ccc(-c5cccc(Cl)c5)cc4)C(C)C3=O)nn2)cc1` (stereo unspecified), the activation in assay [1] is -2.68%. In addition, the inhibition was 13.6% in assay [2] and -1.87% in assay [3].

Consider `Oc1cc(O)c2c(c1)OC(c1ccc(O)c(O)c1)C(O)C2` (stereo unspecified), for which the activation in assay [1] is 10.4% (active). In addition, the inhibition in assay [2] is -52.5%; in assay [3] it was -0.79%.

`O=C(O)CCC(=O)Nc1ccc(N2CCOCC2)cc1`: the activation in assay [1] is 0.12%. Also, the inhibition in assay [2] is -0.6%; in assay [3], 1.39%.

With `O=C(COC(=O)CCC(=O)c1cccs1)NCc1ccco1`, the activation in assay [1] is 11.5% (active). Also, the inhibition in assay [2] is -58.1%; in assay [3], 19.2% (active).

`COc1c(O)cc2oc(-c3ccc(O)c(O)c3)cc(=O)c2c1O`: the activation in assay [1] was 16.2% (active). In addition, the inhibition in assay [2] was -81.9%; in assay [3], 89.6% (active).

As for `COCCn1nnnc1C(c1cc2ccc(OC)cc2[nH]c1=O)N1CCc2ccccc2C1` (stereo unspecified), the activation in assay [1] is 0.07%. Also, the inhibition in assay [2] was -0.28%; in assay [3] it was 0.92%.

For the molecule `COc1cc(-c2nnc(NC(=O)CS(=O)(=O)c3ccc(Cl)cc3)o2)cc(OC)c1OC`, in assay [1], the activation was 0.46%. Further, the inhibition was -2.3% in assay [2] and 4.63% in assay [3].

On to `CCc1cc2cc(OC)ccc2nc1SCC(=O)Nc1cc(OC)c(OC)cc1C(=O)O`, for which the activation in assay [1] is -3.01%. In addition, the inhibition in assay [2] is 15.3%; in assay [3], 5.77%.

As for `COc1cc(/C=C2\CCCc3c2nc2ccccc2c3C(=O)O)cc(Cl)c1O`, the activation in assay [1] was -1.15%. In addition, the figures for the inhibition in assay [2] and in assay [3] were 5.85% and -2.25%, respectively.

On to `O=C(Nc1nnc(-c2ccco2)o1)c1ccc(S(=O)(=O)N2CCOCC2)cc1`, for which, in assay [1], the activation is 0.8%. The inhibition in assay [2] was -4.01%; in assay [3] it was -5.04%.

As to `Cc1cc(C)c2nc(-c3ccco3)cc(C(=O)O)c2c1`, in assay [1], the activation is 2.58%. Also, the inhibition in assay [2] is -12.9%; in assay [3], 63.6% (active).

For the molecule `O=C(O)c1ccc(NN=CC2=C(N3CCOCC3)/C(=C/c3ccccc3)CC2)cc1`, the activation in assay [1] is 3.07%. Besides, the inhibition in assay [2] was -10.9%; in assay [3] it was 16.6% (active).

With `Cc1cc2c(c(=O)n1Cc1ccco1)C(c1ccccc1)C(C#N)=C(N)O2` (stereo unspecified), the activation in assay [1] was 1.58%. In addition, the inhibition is -5.7% in assay [2] and -9.1% in assay [3].

Turning to `CCOc1cccc(=O)c2c(C)n(CC3CCCO3)c(C)c12` (stereo unspecified), the activation in assay [1] is 2.93%. Further, the inhibition was -10.4% in assay [2] and 4.91% in assay [3].

Consider `COc1ccc(C(=O)/C=C/c2ccc(-c3ccccc3)cc2)cc1CSCC(=O)O`, for which the activation in assay [1] was -1.35%. Moreover, the inhibition in assay [2] is 6.82%; in assay [3], 21.8% (active).

In the case of `O=C(CN(C(=O)c1csnn1)c1cccc(Cl)c1)NC1CCCC1`, the activation in assay [1] is -0.52%. Also, the inhibition was 2.68% in assay [2] and 3.72% in assay [3].

As to `CCOC(=O)/C(C#N)=C\c1c(C)cc(C)c(COC(C)=O)c1C`, the activation in assay [1] is 0.2%. In addition, the inhibition was -1.03% in assay [2] and 3.21% in assay [3].

On to `COc1ccc(NC(=O)C(NC(C)=O)C(=O)NCc2ccccc2Cl)cc1` (stereo unspecified), for which the activation in assay [1] was -0.36%. Further, the results for the inhibition in assay [2] and in assay [3] were 1.86% and 2.33%, respectively.

On to `C[C@H]([C@@H](O)[C@@H](O)[C@@H](C)C(C)(C)C)[C@H]1CC[C@H]2C3CC[C@H]4C[C@H](OS(=O)(=O)O)[C@@H](OS(=O)(=O)O)C[C@]4(C)[C@H]3CC[C@]12C` (stereo partly specified), for which the activation in assay [1] was -1.87%. In addition, the results for the inhibition in assay [2] and in assay [3] were 6.58% and 32.4% (active), respectively.

For the molecule `COc1cc(NC(=O)COC(=O)c2ccc([N+](=O)[O-])s2)cc(OC)c1OC`, the activation in assay [1] is -0.28%. For the same molecule, the inhibition in assay [2] was 1.01%; in assay [3], 51.5% (active).
